# Reference: PubChem BioAssay (NCATS)
# Inconclusive results are not listed. Entries that show only a call come without a potency. Active and inactive are the calls of the source. Calls follow the shape of the dose curve; as a rule, active = well fitted inhibition curve with a large enough effect; inconclusive = small, poorly fitted or top-dose-only effect; inactive = no such curve, though single readings can be large or run the other way. Where a SMILES comes first, the peptide text is derived from it. Bridges are numbered along the chain shown (N, C = ends). [ ]: non-standard residue; d: D form. NMeY = CN[CH](Cc1ccc(O)cc1)C(=O)O
# Test system: Zika virus NS2B-NS3 protease (unlinked complex)
# Experiment: Primary screen GU Rhodamine qHTS for Zika virus inhibitors: Unlinked NS2B-NS3 protease assay (AID 1347159); also: nearly all actives have a fitted effect of over 60% in size
# Details: Recombinant ZIKV NS2B-NS3 protease, Rhodamine110 substrate fluorescence; series mostly up to 107 µM
# In short: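 Compounds, tested up to 114 microM, were incubated for 15 minutes with 25 nM unlinked NS2B-NS3 protease at pH 8.0. Cleavage of 1.5 microM Rhodamine110 substrate was then followed by fluorescence for 15 minutes.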
# Potency is read from the fitted curve at half-maximal effect.
row,SMILES,Potency
1,COc1ncc2cc(C(=O)Nc3cc(C(=O)NCc4cccc(Cl)c4)ccc3Cl)c(=O)[nH]c2n1,inactive
2,CC1(C)CC[C@]2(CO[C@@H]3O[C@H](CO)[C@@H](O)[C@H](O)[C@H]3O)[C@@H](O)C[C@]3(C)C(=CCC4[C@@]5(C)CC[C@H](O[C@@H]6O[C@H](CO[C@@H]7O[C@H](CO[C@@H]8OC[C@@H](O)[C@H](O)[C@H]8O)[C@@H](O)[C@H](O)[C@H]7O)[C@@H](O)[C@H](O)[C@H]6O)C(C)(C)C5CC[C@]43C)[C@@H]2C1 (stereo not given in full),inactive
3,CCCN1CCC(c2cccc(S(C)(=O)=O)c2)CC1,inactive
4,CS(=O)(=O)NCC1CCC(Nc2nc3c(s2)CCSc2ccccc2-3)CC1 (stereo not given),inactive
5,O=C(/C=C/c1ccccc1)OC[C@]12O[C@H]1[C@@H](O)[C@@H]1C=CO[C@@H](O[C@@H]3O[C@H](CO)[C@@H](O)[C@H](O)[C@H]3O)[C@@H]12,inactive
6,CO/N=C(/C(=O)N[C@@H]1C(=O)N2C(C(=O)O)=C(Cn3ccc(=N)n3CCO)CS[C@H]12)c1csc(N)n1,inactive
7,NC(=O)[C@H]1CCS[C@@H]2C[C@]3(CCCN3C(=O)Cc3ccc(NC(=O)COc4ccc(Cl)cc4Cl)cc3)C(=O)N12,inactive
8,C[C@@H]1[C@H]2[C@H](O[C@@H]3O[C@H](CO)[C@@H](O)[C@H](O)[C@H]3O)OC=C(C(=O)O)[C@H]2C[C@@H]1O,inactive
9,CC1(C)CC[C@]2(C(=O)O[C@@H]3O[C@H](CO)[C@@H](O)[C@H](O)[C@H]3O)CC[C@]3(C)C(=CCC4[C@@]5(C)C[C@@H](O)[C@H](O)C(C)(C)C5[C@H](O)C[C@]43C)[C@@H]2[C@@H]1O (stereo not given in full),inactive
10,COc1cc2ncnc(Nc3ccc(O)cc3)c2cc1OC,inactive
11,CCC(Nc1ncnc2nc[nH]c12)c1nc2cccc(F)c2c(=O)n1-c1ccccc1 (stereo not given),inactive
12,C=C(C(=O)O)C1CCC2(C)CCC(O)C(C)(O)C2C1 (stereo not given),inactive
13,COc1cc(O)cc(C)c1C(=O)O[C@H]1[C@@H](OC(C)=O)[C@H](n2ccc(=O)[nH]c2=O)O[C@@H]1CO,inactive
14,O=S(=O)(NCC1CC1)c1ccc(Nc2nccc(N3CCCc4cc(O)ccc43)n2)cc1,39.8 µM (active)
15,COc1c2c(c(CO)c3c1C(=O)OC3)OC1(C)CCC3(O)C(C)(C)OC(=O)CCC3(C)C1C2 (stereo not given),inactive
16,CC1CCC2(OC1)OC1CC3C4CC=C5CC(O)CC(O[C@@H]6OC[C@@H](O)[C@H](O)[C@H]6O)C5(C)C4CCC3(C)C1(O)C2C (stereo not given in full),inactive
17,CC1(C)CCCC2(C)C1C(O)C=C(CO)C2(O)CO (stereo not given),inactive
18,c1cc(OCCCN2CCCCC2)ccc1CN1CCCCC1,inactive
19,O=[N+]([O-])c1cn2c(n1)OCC(OCc1ccc(OC(F)(F)F)cc1)C2 (stereo not given),inactive
20,CCC(C)C1NC(=O)C2CCCN2C(=O)C(NC(C)=O)C(C)OC(=O)C(Cc2ccc(OC)cc2)N(C)C(=O)C2CCCN2C(=O)C(C(C)C)NC1=O (stereo not given) (Ac-TPIVP[NMeY](Me); ester 1-C; configuration not given here),inactive
21,CC(C)C(CO)Nc1nc(Nc2ccc(C(=O)O)c(Cl)c2)c2ncn(C(C)C)c2n1 (stereo not given),inactive
22,CCC(C)C(=O)OC1CC(O)C23C4OCC5(C(O)CC2C1(C)C(O)O4)C3C(=O)CC1(C)C(c2ccoc2)CC2OC215 (stereo not given),inactive
23,CCOCCn1nc(CC)c2nc(N3CCC(C(=O)O)CC3)nc(Nc3cc(C)ccn3)c21,inactive
24,O=C(OC1C=C(CO)C2C(OC3OC(CO)C(O)C(O)C3O)OC=CC12)c1ccc(O)cc1 (stereo not given),inactive
25,Cc1c(CN2CCN(C(=O)C(C)O)CC2)sc2c(N3CCOCC3)nc(-c3cnc(N)nc3)nc12 (stereo not given),inactive
26,Nc1ccc(-c2cccc3c(=O)cc(N4CCOCC4)oc23)cc1,inactive
27,CCNC(=O)Nc1ccc(-c2nc3c(c(N4CCOC[C@@H]4C)n2)CCN(c2ncccn2)C3)cc1,inactive
28,CC(C)O[C@@H]1O[C@H](CO)[C@@H](O)[C@H](O)[C@H]1O,inactive
29,C[C@H]1CC[C@@H]2N(C1)C[C@@H]1[C@H]([C@@H](O)[C@H](O)[C@]3(O)[C@H]1C[C@@]14OC5(O)[C@@H](C[C@@H](O)[C@@H]31)[C@]4(C)CC[C@@H]5O)[C@]2(C)O,inactive
30,CC1CC(O)C2(OC1=O)OC1C(O)C3C4CCC5CC(OC6OC(CO)C(O)C(O)C6OC6OC(C)C(O)C(O)C6O)CCC5(C)C4CCC3(C)C1C2C (stereo not given),inactive
